Screening data from PubChem BioAssay.
CASP6 VEID inh: caspase-6 (human) enzyme inhibition. AID 686996. purified caspase-6, Z-VEID-R110 cleavage fluorescence. 350,000 tested, 0.53% active. inhibition, % at 12.5 µM;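 active = mean inhibition across replicates at least about 35%, with every replicate also reaching that limit, limit read from the data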;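 also: 0% = median of neutral control wells and 100% = no fluorescence left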
miR-122 sensor: blocks miR-122 activity in Huh7 sensor cells. Huh7 miR-122 Renilla luciferase sensor, 48 h; neutral wells = 0, positive control = 100. activation (reporter increase), % at 12.5 µM. 340,000 tested, 0.3% active. AID 602342;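 active = mean replicate activation score at least 90 and every replicate individually at or above 90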;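 also: higher luciferase means less miR-122 activity so hits act as miR-122 inhibitors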
AF4-AF9 inh: MLL-AF4/AF9 protein interaction inhibition. P42568. AlphaScreen, biotin-AF4 peptide binding to FLAG-AF9. inhibition, % at 10 µM. 350,000 tested, 0.47% active. AID 651704;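 active = every replicate reaching a set inhibition limit, whatever the replicate mean, cut at about 25% in these data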;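 also: 0% = plate neutral control median and 100% = total signal loss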
Target sequence (P42568 whole entry, looked up): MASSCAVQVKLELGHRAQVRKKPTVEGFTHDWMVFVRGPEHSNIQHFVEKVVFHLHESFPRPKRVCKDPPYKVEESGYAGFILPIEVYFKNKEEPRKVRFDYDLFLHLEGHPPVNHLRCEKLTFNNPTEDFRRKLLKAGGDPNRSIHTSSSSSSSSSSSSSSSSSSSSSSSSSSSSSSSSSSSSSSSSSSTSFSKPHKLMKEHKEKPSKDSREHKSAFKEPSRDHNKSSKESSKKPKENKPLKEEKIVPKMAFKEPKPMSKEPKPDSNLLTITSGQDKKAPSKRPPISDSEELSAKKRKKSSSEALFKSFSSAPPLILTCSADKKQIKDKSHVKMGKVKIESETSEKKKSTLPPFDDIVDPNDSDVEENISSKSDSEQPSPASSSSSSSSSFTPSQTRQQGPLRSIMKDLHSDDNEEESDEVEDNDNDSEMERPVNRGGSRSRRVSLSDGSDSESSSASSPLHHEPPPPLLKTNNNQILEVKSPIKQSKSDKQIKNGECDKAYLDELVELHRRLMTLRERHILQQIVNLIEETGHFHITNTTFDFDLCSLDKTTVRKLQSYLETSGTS
NSD2 inh: inhibitors of human histone methyltransferase NSD2; NSD2 peptide methylation, AlphaScreen, 120 min; 310,000 tested, 0.54% active; inhibition, % at 12.5 µM; O96028; AID 743445; in the data active = inhibition above about 50%
RAD52 inh: blocks human RAD52 DNA annealing; recombinant RAD52 DNA annealing, FRET fluorescence; inhibition, % at 18.7 µM; 360,000 tested, 0.46% active;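 active = every replicate showing at least 50% inhibition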
Alpha artifact: counter-screen for NSD2 inhibitors: AlphaScreen artifacts; shares compounds with NSD2 inh; AlphaScreen artifact counterscreen, preloaded methylated H4 peptide; AC35, µM (series often up to 10 µM), for the others: top-dose activity change, negative = signal loss; 1,500 tested, 9.4% active; call rule not given here
* = called active by the depositor; ? = inconclusive; . = not tested or not shown; [ ] = another dose, or the depositor's remark. Rows were chosen to be rich in hits. Some 1.5% of all compounds tested hit in one or more screens of this group.

SMILES | CASP6 VEID inh | miR-122 sensor | AF4-AF9 inh | NSD2 inh | RAD52 inh | Alpha artifact
O=C(NCCCN1CCCC1=O)C1CCN(S(=O)(=O)c2ccccc2)CC1 | 0 | 1 | ? | 0 | 0 | .
COc1cc2[nH]c(Cl)c([N+](=O)[O-])c2cc1OC | 49* | -30 | -4 | 95* | -10 | -4%
Cc1ccccc1N=C1NC(=O)/C(=C/c2cccn2-c2cccc(C(=O)O)c2)S1 | . | . | -2 | 80* | -74 | -11%
O=C(/C=C/c1ccco1)Nc1scc(-c2ccccc2)c1C(=O)O | 44* | 0 | -6 | 103* | -22 | -7%
Cc1ccc(NC(=O)C(OC(=O)c2ccc(O)cc2)c2ccccc2)cc1Cl (configuration not stated) | -4 | 2 | 0 | 0 | -16 | .
O=C(C[C@@H]1CC[C@H]2[C@@H](COC[C@@H](O)CN2Cc2ccc(C(F)(F)F)cc2)O1)NCCc1ccccc1 | 3 | -1[16.7 µM] | -3 | . | 0 | .
CO[C@H]1CN(C)C(=O)c2cc(NC(=O)C3CCC3)ccc2OC[C@H](C)NC[C@H]1C | 0 | 3[16.7 µM] | -2 | . | -10 | .
O=C(O)c1ccc(NC2=C(Cl)C(=O)c3ccccc3C2=O)cc1 | 29 | -2 | 5 | . | -13 | .
COc1ccc(C(=O)N(Cc2cccs2)C2CCS(=O)(=O)C2)cc1 (configuration not stated) | -1 | -3 | -1 | 100* | -9 | 1%
Clc1cccc(N2CCN(CCCN3CCN(c4ccccc4)CC3)CC2)c1 | -2 | -1 | 16 | 53* | 6 | -17%
CCOC(=O)c1sc(NC(=O)COc2ccc3c(c2)OCO3)nc1C | -5 | -4 | -1 | 114* | -7 | -2%
C[C@@H]1CN([C@H](C)CO)C(=O)c2cc(-c3ccc(F)cc3)cnc2O[C@H]1CN(C)CC1CCCCC1 | -2 | -15[16.7 µM] | -7 | . | -6 | .
O=C(C[C@H]1CC[C@@H]2[C@H](COC[C@@H](O)CN2Cc2ccccc2F)O1)N1CCc2ccccc2C1 | -5 | -9[16.7 µM] | 1 | . | 3 | .
Cc1cc(OCC(=O)Nc2ccccc2N2CCCC2)ccc1C(C)C | -121 | . | 12 | 2 | -10 | .
COc1ccc(CC(=O)NN2C(=O)c3ccccc3C2=O)cc1 | . | -6 | . | -1 | . | .
COCC(=O)N1CC2(CCN(C(=O)c3ccccn3)CC2)c2c(n(C)c3cc(OC)ccc23)[C@H]1CO | 3 | . | -6 | . | 13 | .
O=C(Nc1cccc(F)c1)N1CCCCN2[C@H](CO)[C@@H](c3ccc(-c4ccccc4F)cc3)[C@H]2C1 | -1 | -13[16.7 µM] | 3 | . | -35 | .
COc1ccc(C2C(C(=O)c3ccco3)=C(O)C(=O)N2CC2CCCO2)cc1OC (configuration not stated) | 10 | 3 | -2 | 62* | -1 | -6%
COc1ccc(CNC(=O)C[C@@H]2CC[C@@H]3[C@H](COc4ccc(NC(=O)C(C)C)cc4C(=O)N3C)O2)cc1 | . | -20[16.7 µM] | . | . | . | .
O=C(O)c1cccc(-n2cccc2/C=C2/NC(=O)N(c3ccc(Cl)cc3)C2=O)c1 | 84* | . | -23 | 141* | -52 | 2.1µM*
CO[C@H]1CN(C)C(=O)c2cc(NC(=O)c3ccc(Oc4ccccc4)cc3)ccc2OC[C@@H](C)NC[C@H]1C | 3 | . | 9 | . | 41 | .
O=C(NCc1ccc(Cl)cc1)c1ccc(S(=O)(=O)N2CCCCC2)cc1 | -3 | -2 | 1 | 53* | -9 | 0%
C[C@H](CO)N1C[C@H](C)[C@@H](CN(C)Cc2ccccc2)Oc2ccc(NC(=O)Nc3ccc(F)cc3)cc2CC1=O | -3 | -14[16.7 µM] | 7 | . | -9 | .
Cc1ccc(S(=O)(=O)N(C)C[C@H]2Oc3ccc(NS(=O)(=O)c4cn(C)cn4)cc3C(=O)N([C@H](C)CO)C[C@@H]2C)cc1 | . | 0[16.7 µM] | . | . | . | .
CCCCn1c(NC(=O)c2ccccc2)c(C#N)c2nc3ccccc3nc21 | . | 7 | . | 162* | . | 3%
SMILES | CASP6 VEID inh | miR-122 sensor | AF4-AF9 inh | NSD2 inh | RAD52 inh | Alpha artifact
CC(C)NC(=O)N(C)C[C@H]1Oc2ncc(C#CCc3ccccc3)cc2C(=O)N([C@H](C)CO)C[C@@H]1C | 4 | 4[16.7 µM] | -2 | . | 19 | .
Cc1cc(NS(=O)(=O)c2ccc(NC(=O)CSc3nnc(-c4ccncc4)n3Cc3ccco3)cc2)nc(C)n1 | . | . | . | 56* | . | -1%
O=C(/C=C/c1ccc(-c2ccccc2)cc1)NCc1cccnc1 | -2 | . | 2 | 62* | -14 | -2%
COc1ccc(/C=N/Nc2nnc(C)n2N)cc1OC | 22 | . | -1 | 111* | -12 | -3%
C[C@@H]1CN([C@H](C)CO)S(=O)(=O)c2ccc(-c3ccc(F)cc3)cc2O[C@H]1CN(C)C | -1 | -10[16.7 µM] | 2 | . | 0 | .
COc1ccccc1NS(=O)(=O)c1cc(-c2cc(C)no2)ccc1OC | 0 | 53 | 0 | 4 | -11 | .
O=C1C(Nc2cccc(O)c2)=C(N2CCCCC2)C(=O)c2ccccc21 | . | 8 | . | 64* | . | -13%
Cc1ccc(C)c(NC(=S)Nc2cccc3cnccc23)c1 | 20 | 14 | 0 | 98* | -10 | -6%
O=C(O)c1ccc(NS(=O)(=O)c2ccc3c(c2)C2C=CCC2C(c2ccccc2F)N3)cc1 (configuration not stated) | 47* | -5 | 4 | 159* | -104 | -2%
COC1=CC(=O)C(OC)=C(OC)C1=O | -1 | . | -1 | 101* | -1 | 3%
CCN(CC)CCCN(Cc1cc2ccc(C)c(C)c2[nH]c1=O)C(=O)NC1CCCCC1 | . | 8 | . | 63* | . | -7%
O=C(C1CC1)N1CC2(C1)[C@H](c1ccccc1)[C@@H](CO)N2CCC(F)(F)F | 0 | . | -2 | . | 4 | .
O=C(N[C@@H](Cc1ccccc1)C(=O)O)c1ccc(C(F)(F)F)cc1 | 3 | 0 | -1 | . | -3 | .
O=C(/C=C/c1ccccc1)OCC(=O)N1CCCC1 | -2 | -2 | 0 | 7 | -5 | .
Cc1cc(S(=O)(=O)NCc2cccnc2)ccc1F | -1 | . | 0 | 59* | 1 | -5%
O=C1C(=C(I)I)c2ccccc2-c2ccccc21 | 24 | . | 1 | 131* | -15 | -16%
O=C(CCC(=O)N1CCN(c2cccc(Cl)c2)CC1)N1CCN(c2ccccc2)CC1 | -2 | . | 0 | 4 | -17 | .
NC1(C(=O)O)CSSC1 | 4 | . | 48* | 76* | -8 | -2%
CCCNC(=O)Nc1ccc2c(c1)C(=O)N(C)C[C@@H](OC)[C@H](C)CN(C(=O)C1CCC1)[C@@H](C)CO2 | -1 | 2[16.7 µM] | -1 | . | -1 | .
Cc1noc(C)c1S(=O)(=O)Nc1ccc2c(c1)C(=O)N([C@@H](C)CO)C[C@H](C)[C@H](CN(C)S(=O)(=O)c1c(C)noc1C)OCCCC[C@@H](C)O2 | -1 | 23[16.7 µM] | -13 | . | 4 | .
